Our source for the liver cell % of control and parasite % of control values is PubChem BioAssay.

Active and inactive are the calls of the source. No rule for the calls is given here.

A short description of the assay: kinase inhibitors against Plasmodium liver-stage infection, cell-based, known kinase inhibitor set, luminescence, hepatoma host viability (AID 624392).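 Also: infected cells incubated roughly two days before readout.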 To be noted: Plasmodium liver stage in hepatoma cells, luciferase luminescence, concentration not given here; liver cell % of control: measured here: host liver cell viability; parasite % of control: stronger effect = lower value.
For the compound `O=c1[nH]c2ccccc2c2ncnc(Nc3ccc(OC(F)(F)F)cc3)c12`, the liver cell % of control came out at 101% and the parasite % of control was 119% (inactive).
As for `COC(=O)c1ccc2c(c1)[nH]c(=O)c1c(Nc3ccc(OC(F)(F)F)cc3)ncnc12`, the parasite % of control was 97.4% (inactive) and the liver cell % of control was 107%.
The corresponding values for `C=CC(=O)Nc1ccc(Nc2nc(NC3CCC(N(C)C)CC3)nc3c2ncn3C(C)C)cc1` (centres undefined) are 6.69% (inactive) and 57.1%.
Taken in the same sequence, the figures for `Cc1ccc(C(=O)Nc2cccc(C(F)(F)F)c2)cc1NC(=O)c1csc(-c2ccncc2)n1` were 76.3% (inactive) and 91.8%.
The corresponding values for `C=CC(=O)Nc1ccc(N(C)c2ccnc(Nc3ccc(N4CCN(C)CC4)cc3)n2)cc1` are 27.8% (inactive) and 107%.
With `COc1cc(NC(=O)c2ccnc(N)c2)cc(C(=O)Nc2cccc(C(F)(F)F)c2)c1`, the liver cell % of control was 96.6% and the parasite % of control is 89.2% (inactive).
The corresponding values for `NS(=O)(=O)c1ccc(-c2ccc(C=C3SC(=O)NC3=O)o2)cc1` are 89% and 18.1% (active).
With `CCN1CCN(Cc2ccc(NC(=O)c3ccc(C)c(NC(=O)c4cccc5[nH]ccc45)c3)cc2C(F)(F)F)CC1`, the liver cell % of control was 103% and the parasite % of control was 99.7% (inactive).
The corresponding values for `CC(C)n1cnc2c(Nc3cccc(F)c3)nc(NCCO)nc21` are 95.1% and 135% (inactive).
The corresponding values for `C=CC(=O)Nc1cccc(N2C(=O)N(c3cc(OC)cc(OC)c3)Cc3cnc(NCCCCN(CC)CC)nc32)c1` are 102% and 107% (inactive).
With `O=C1NCCC(=NNc2cccnc2)c2c1[nH]c1ccc(Cl)cc21`, the parasite % of control is 133% (inactive) and the liver cell % of control was 99.3%.
Taken in the same sequence, the figures for `NC1CCC(Nc2nc(Nc3ccc(S(=O)(=O)N4CCCCC4)cc3)c3ncn(-c4ccccc4)c3n2)CC1` (centres undefined) were 336% (inactive) and 103%.
Taken in the same sequence, the figures for `COc1cc(NC(=O)c2cc3cccc(OC)c3o2)cc(C(=O)Nc2cccc(C(F)(F)F)c2)c1` were 62.8% (inactive) and 95.6%.
The corresponding values for `CCN1CCN(Cc2ccc(NC(=O)c3cc(NC(=O)c4cnnc5ccccc45)cc(OC)c3)cc2C(F)(F)F)CC1` are 85.8% (inactive) and 94.5%.
Regarding `O=C(Nc1cccc(-c2csc(Nc3ccccc3)n2)c1)c1ccccc1`, the parasite % of control is 31.8% (inactive) and the liver cell % of control turned out to be 102%.
Taken in the same sequence, the figures for `CC(C)n1cnc2c(N(C)c3cccc(Cl)c3)nc(N(CCO)CCO)nc21` were 100% (inactive) and 93.8%.
Taken in the same sequence, the figures for `Nc1ncc(-c2cccnc2)nc1C(=O)c1cccnc1` were 75.4% (inactive) and 98.8%.
Taken in the same sequence, the figures for `COc1cc(Nc2ccccn2)cc(C(=O)Nc2cccc(C(F)(F)F)c2)c1` were 74.9% (inactive) and 92.4%.
For the compound `CCN1CCN(Cc2ccc(NC(=O)c3ccc(C)c(NC(=O)c4nccn4C)c3)cc2C(F)(F)F)CC1`, the parasite % of control was 90.4% (inactive) and the liver cell % of control was found to be 101%.
Taken in the same sequence, the figures for `CCC(C)Oc1cc(-c2ccnc(Nc3cccc(Cl)c3)n2)ccn1` (centres undefined) were 150% (inactive) and 58.3%.
The corresponding values for `CCN1CCN(Cc2ccc(NC(=O)c3ccc(C)c(NC(=O)c4cccc(-c5cn[nH]c(=O)c5)c4)c3)cc2C(F)(F)F)CC1` are 55.8% (inactive) and 103%.
The corresponding values for `CCN1CCN(Cc2ccc(NC(=O)c3cc(NC(=O)N4CCNC4=O)cc(OC)c3)cc2C(F)(F)F)CC1` are 12.4% (active) and 96.3%.
Consider `Cc1ccc(C(=O)Nc2cccc(C(F)(F)F)c2)cc1Nc1cncnc1`, for which the liver cell % of control is 102% and the parasite % of control is 53.6% (inactive).
Taken in the same sequence, the figures for `O=C(Nc1ccc(-c2csc(Nc3cccc(C(F)(F)F)c3)n2)cc1)c1cc([N+](=O)[O-])cc(C(F)(F)F)c1` were 101% and 70% (inactive).
The corresponding values for `CC(C)C(CO)Nc1nc(Nc2ccc(S(=O)(=O)O)c(N)c2)c2ncn(C(C)C)c2n1` (centres undefined) are 101% and 105% (inactive).
The corresponding values for `COc1cc(NC(=O)c2ccc(N)nc2)cc(C(=O)Nc2cccc(C(F)(F)F)c2)c1` are 97.9% and 85% (inactive).
`COc1cc(C(=O)N2CCC(N3CCCCC3)CC2)ccc1Nc1nnc(Cl)c(Nc2ccccc2S(C)(=O)=O)n1`: the liver cell % of control is 97.3% and the parasite % of control is 118% (inactive).
The corresponding values for `CC(C)CC(CO)Nc1nc(N(C)c2cccc(Cl)c2)c2ncn(C(C)C)c2n1` (centres undefined) are 102% and 114% (inactive).
Taken in the same sequence, the figures for `COc1cc(NC(=O)c2cnc(N)o2)cc(C(=O)Nc2cccc(C(F)(F)F)c2)c1` were 87.7% and 106% (inactive).
As to `CCN1CCN(Cc2ccc(NC(=O)c3ccc(C)c(NC(=O)N4CCNC4=O)c3)cc2C(F)(F)F)CC1`, the liver cell % of control was 93% and the parasite % of control is 163% (inactive).
The corresponding values for `C=CC(=O)Nc1ccc(Oc2nc(Nc3ccc(N4CCN(C)CC4)cc3OC)ncc2Cl)cc1` are 97.7% and 126% (inactive).
The corresponding values for `COc1cc(C(=O)NC2CCN(C)CC2)ccc1Nc1ncc2c(n1)N(C1CCC(O)CC1)CCC(=O)N2C` (centres undefined) are 103% and 180% (inactive).
